These results are taken from PubChem BioAssay (NCI).

Several values for one entry are separate records, joined by “and”; a condition that tells them apart may be missing. Identical values can stand only once. About 83,000 compounds went through this panel and 20% of them were active in at least one assay; those are over-represented in the sample as a whole.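 Growth was measured after 48 h exposure to one concentration of compound in 96-well plates. Values under 10 count as active.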 Activity calls are given as the source filed them.

The test system of the first assay is T-47D breast. The experiment in a line: NCI-60 one-dose screen, 48 h (100 = growth as untreated, 0 = no growth, -100 = all killed). The settings on record: 0.01 µM. As for the experimental part: Growth inhibition of the T-47D human tumor cell line is measured as a screen for anti-cancer activity. Cells are grown in 96 well plates and exposed to the test compound for 48 hours. Compounds are tested at a single concentration, which is 10^-5 M for most compounds. The reported endpoint is percent growth (GI% or GIPRCNT), where numbers from 0 - 100% represent growth inhibition, and numbers from -100% - 0 represent cell death. For example, a value of 40 represents 60% growth inhibition. A value of 0 means no net growth occurred over the course of the experiment. A value of -40 indicates 40% of cells at the beginning of the experiment died by the end of the experiment. A value of -100 means all cells are dead at the end of the experiment.
NCI-60 Human Tumor Cell Lines Screen was performed using the standard one-dose NCI protocol, which is described in more detail at https://dtp.cancer.gov/discovery_development/nci-60/default.htm.
Compounds with GIPRCNT values below 10 were considered active. Activity score was based on GIPRCNT using the following formula: […]
Score is 0 for GIPRCNT values of 100 or above, 50 for GIPRCNT values of 0, and 100 for GIPRCNT values of -100.
`CC(=O)O[C@H]1C(=O)[C@@]2(C)[C@H]([C@H](OC(=O)c3ccccc3)[C@]3(O)C[C@H](OC(=O)[C@H](O)[C@@H](NC(=O)c4ccccc4)c4ccccc4)C(C)=C1C3(C)C)[C@]1(OC(C)=O)CO[C@@H]1C[C@@H]2O`: the growth was 35.5% (inactive).

The same assay, now with this note: 2.5 µM.
Consider `CC(=O)O[C@H]1C(=O)[C@@]2(C)[C@H]([C@H](OC(=O)c3ccccc3)[C@]3(O)C[C@H](OC(=O)[C@H](O)[C@@H](NC(=O)c4ccccc4)c4ccccc4)C(C)=C1C3(C)C)[C@]1(OC(C)=O)CO[C@@H]1C[C@@H]2O`, for which the growth is 27.9% (inactive).

Staying with this assay, now noted: 5 µM.
Consider `CC(=O)O[C@H]1C(=O)[C@@]2(C)[C@H]([C@H](OC(=O)c3ccccc3)[C@]3(O)C[C@H](OC(=O)[C@H](O)[C@@H](NC(=O)c4ccccc4)c4ccccc4)C(C)=C1C3(C)C)[C@]1(OC(C)=O)CO[C@@H]1C[C@@H]2O`, for which the growth was 32.5% (inactive).

The same assay, now with this note: 10 µM.
Consider `CCC(C)(c1ccc(O)c(C)c1)c1ccc(O)c(C)c1`, for which the growth is -5.53% (active).
Still for that read-out and setting: in the case of `S=C1SCN(CCc2ccccc2)CN1CCc1ccccc1` it was 70.8% (inactive).
Same read-out and setting: the result for `CN(C)CCNc1cccc2sc3ccc(O)cc3c(=O)c12` reads 64.4% (inactive).
For `CCC(=O)Oc1ccc(/C=N/NC(N)=S)nc1`, the growth is 35.7% (inactive).
Same read-out and setting: in the case of `N#C/C(=C/N1C(=O)/C(=C/c2ccc([N+](=O)[O-])cc2)SC1=S)c1nc2ccccc2s1` it was 53.6% (inactive); in that of `CC(=O)O[C@H]1C(=O)[C@@]2(C)[C@H]([C@H](OC(=O)c3ccccc3)[C@]3(O)C[C@H](OC(=O)[C@H](O)[C@@H](NC(=O)c4ccccc4)c4ccccc4)C(C)=C1C3(C)C)[C@]1(OC(C)=O)CO[C@@H]1C[C@@H]2O`, 48.7% (inactive) and 32.3% (inactive); in that of `O=C(CNS(=O)(=O)Cc1ccccc1)NNc1ccccc1`, 56.6% (inactive).
Same read-out and setting: the result for `COc1ccc2oc(-c3ccc(Cl)cc3)c(N3CCN(C)CC3)c2c1` reads 14.6% (inactive).
As to `COc1ccc2c(c1)[nH]c1c(/C=C/c3ccccc3)nccc12`, the growth is 43.7% (inactive).
Turning to `COc1cc(N)ccc1Nc1c2ccccc2nc2ccccc12`, the growth was 92.3% (inactive).
Take `O=c1[nH]cc(/C=N\Nc2ccccc2)c(=O)[nH]1`: the growth is 42.4% (inactive).
Still for that read-out and setting: the result for `CC[C@@]1(OC(=O)CN(C)C)C(=O)OCc2c1cc1n(c2=O)Cc2cc3c(N)cccc3nc2-1` reads 13.3% (inactive); that for `Cn1c2nc3ccccc3c-2nc2ccccc21`, 78.9% (inactive) and 72% (inactive); that for `Cc1cc(C)c(N2C(=O)CC(Sc3ccccc3N)C2=O)c(C)c1` (stereo not given), 87.8% (inactive).
Same read-out and setting: the result for `O=C1C(Cl)=C(Cl)C(Cl)(Cl)C(Cl)C1(Cl)Cl` (stereo not given) reads 91.9% (inactive); that for `COc1ccc(C(C#N)=C2C=CC(=NO)C=C2)cc1`, 1.56% (active); that for `COc1ccc(N)c2c1C(=O)c1ccccc1C2=O`, 81.9% (inactive).
With `S=P(N1CC1)(N1CC1)N1CC1`, the growth was 103% (inactive) and 98.1% (inactive).
Consider `Cn1ncc2cc3c(Nc4ccc(Cl)cc4)cccc3nc21`, for which the growth is 77.2% (inactive).
`Cc1cc(N=C2C=CC(=[N+](C)C)C=C2)c(N)cc1N`: the growth is 87.1% (inactive).
On to `CN(CC(=O)O)c1ccc(/C=C/c2ccnc3ccccc23)cc1`, for which the growth is 55.4% (inactive).
Same read-out and setting: the result for `Cc1cc(O)c2c(c1O)C(=O)C13C(=C2O)C(=O)C2C(O)C1C1C(O)C3C(=O)C3=C(O)c4c(O)cc(C)c(O)c4C(=O)C321` (stereo not given) reads -1.74% (active); that for `O=C(O)c1ccccc1.[Ag]`, 72.6% (inactive).
The same measure, in the same setting: the result for `N#CC(=C1C=CC(=NO)C=C1)c1ccccc1` reads -8.58% (active); that for `O=C(NC(=S)Nc1ccccn1)c1ccccc1`, 59.1% (inactive).
The same measure, in the same setting: the result for `O=C1c2cccc3cc([N+](=O)[O-])cc(c23)C(=O)N1CCN1CCCC1` reads -6.31% (active); that for `O=C1C=CC(=O)N1c1ccc(N2C(=O)C=CC2=O)cc1`, 95.9% (inactive); that for `NCc1c(O)ccc2ccccc12`, 98.3% (inactive).
As for `CCOC(=O)[C@]1(Br)CC[C@@]1(Br)C(=O)OCC`, the growth is 70.7% (inactive).
Take `CN(C)c1ccc(/C=C/c2ccnc3ccccc23)cc1N`: the growth is 48.3% (inactive).
For `COc1cccc(C(c2cc3c(cc2O)OCO3)N2CCOCC2)c1OC` (stereo not given), the growth was 97.2% (inactive).
The same measure, in the same setting: in the case of `Cc1cc(Cl)ccc1NC(=O)/C(Cl)=C1/Sc2ccccc2NC1=O` it was 50.3% (inactive).
`C=C1N(C)c2ccc(Cl)cc2C1(C)C`: the growth was 33.7% (inactive).
As for `O=Nc1ccc(Nc2ccccc2)cc1`, the growth was 63.2% (inactive).
As for `Nc1nc(N)c2cc(Sc3ccc4ccccc4c3)ccc2n1`, the growth is 45.8% (inactive).
With `O=C1c2ccccc2CCC1(Br)Br`, the growth was -23.8% (active).

Staying with this assay, now noted: 100 µM.
`S=P(N1CC1)(N1CC1)N1CC1`: the growth is 53.7% (inactive).
